Several values for one entry are separate records, joined by “and”; a condition that tells them apart may be missing. Equal values may be shown once. Records with an inconclusive call do not appear. A call without a number means that no potency is given here. Activity calls are given as the source filed them. Unless noted, the call rests on the fitted dose curve; in most records, active means well fitted curve in the direction sought with a large enough effect; inconclusive means small, poorly fitted or top-dose-only effect, or another doubt; inactive means no such curve, though single readings can be large; an effect the other way counts as inactive or inconclusive.
Legend:
[1] = biological target: Alpha-galactosidase A (Homo sapiens) (UniProt P06280); assay: Counterscreen for Glucocerebrosidase Inhibitors: qHTS Assay for Human alpha-Galactosidase at pH 4.5 (AID 992)
Alpha-galactosidase A (Homo sapiens), sequence (P06280 whole entry, looked up): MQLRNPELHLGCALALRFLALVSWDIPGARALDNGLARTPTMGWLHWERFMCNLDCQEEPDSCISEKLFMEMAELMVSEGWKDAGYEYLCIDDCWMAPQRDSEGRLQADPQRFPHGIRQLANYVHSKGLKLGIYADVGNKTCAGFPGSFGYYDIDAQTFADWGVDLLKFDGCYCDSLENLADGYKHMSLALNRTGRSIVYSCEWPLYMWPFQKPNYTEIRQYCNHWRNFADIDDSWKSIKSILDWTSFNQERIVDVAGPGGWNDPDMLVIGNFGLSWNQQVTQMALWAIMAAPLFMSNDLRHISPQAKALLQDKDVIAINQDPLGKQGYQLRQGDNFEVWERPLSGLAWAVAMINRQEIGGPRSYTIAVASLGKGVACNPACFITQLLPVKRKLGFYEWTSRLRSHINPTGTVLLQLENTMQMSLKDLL
How it was run: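 Human enzyme (2 nM) with 80 uM 4-methylumbelliferyl alpha-D-galactopyranoside in 50 mM citric acid, 0.005% Tween-20, pH 4.5, 20 min at room temperature. Compounds 0.7 nM–77 uM; fluorescence Ex 365/Em 440 after pH 10 stop; AC50 from Hill fits.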

[2] = biological target: alpha-glucosidase (Oryza sativa, rice) (UniProt Q653V4); assay: Counterscreen for Glucocerebrosidase Inhibitors: qHTS Assay for Rice alpha-Glucosidase at pH 5.0 (AID 997)
How it was run: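 Rice alpha-glucosidase (4 nM final) with 400 uM 4-methylumbelliferyl-alpha-D-glucopyranoside in citrate buffer pH 5.0, 20 min at room temperature, stopped at pH 10; fluorescence 365/440 nm, compounds 0.7 nM–77 uM, AC50 from Hill fits.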

[3] = Validation of Assay for Modulators of Lamin A Splicing (AID 1459; active means well fitted curve in the direction sought with a large enough effect in the signal ratio; the % refers to the signal ratio;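 further: cells exposed to compound for two days before reading; ratio rise marks activators and ratio drop marks inhibitors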)
How it was run: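 S3 HeLa cells stably expressing a lamin A-EGFP splicing minigene and DsRed2 were seeded at 600 cells/well in Opti-MEM with 2% FBS, pin-dosed, and incubated 48 hrs at 37 °C, 5% CO2. Laser-scanning cytometry (488 nm) gave GFP/RFP total intensity ratio.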

[4] = Counterscreen for APE1 Inhibitors: Fluorescent Dye Displacement Validation Assay (AID 1707)
How it was run: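 Thiazole Orange (250 nM) bound to 50 nM TAMRA-labelled dsDNA with tetrahydrofuran abasic site; displacement by DNA-binding compounds lowers fluorescence. Buffer 50 mM Tris-HCl pH 7.5, 50 mM NaCl, 2 mM MgCl2, 0.01% Tween-20; endpoint read at 480/540 nm.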

[5] = biological target: Endonuclease 4 (Escherichia coli (strain K12)) (UniProt P0A6C1); assay: Counterscreen for APE1 Inhibitors: qHTS Validation Assay for Inhibitors of Endonuclease IV (AID 1708)
How it was run: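 2 nM enzyme was preincubated with compounds for 15 min at room temperature in 50 mM Tris-HCl pH 7.5, 50 mM NaCl, 2 mM MgCl2, 1 mM DTT, 0.01% Tween-20. 50 nM THF-abasic TAMRA/BHQ-2 duplex substrate started the reaction.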

[6] = qHTS for differential inhibitors of proliferation of Plasmodium falciparum line 7G8 (AID 1815);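 further: parasite growth measured after three days of incubation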; further: potency means the concentration at half of the fitted maximal effect
[7] = qHTS Assay for Lipid Storage Modulators (AID 1519; calls by dose curve); settings: Drosophila S3 cells, BODIPY lipid droplet/cell ratio, laser cytometry, cells loaded with oleic acid
How it was run: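 Cells seeded at 5,000 per well were treated with compounds over a concentration series and loaded with oleic acid (400 uM, as added). Lipid droplet fluorescence (488 nm excitation, 500-530 nm channel) was read by laser-scanning cytometry and normalized to 20 uM Triacsin C.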

[8] = biological target: DNA repair nuclease/redox regulator APEX1 (Homo sapiens) (UniProt P27695); assay: qHTS Validation Assay for Inhibitors of the Human Apurinic/apyrimidinic Endonuclease 1 (APE1) (AID 1705;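 further: TAMRA fluorescence gain over two minutes as APE1 cuts a quenched THF abasic duplex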)
DNA repair nuclease/redox regulator APEX1 (Homo sapiens), sequence (P27695 whole entry, looked up): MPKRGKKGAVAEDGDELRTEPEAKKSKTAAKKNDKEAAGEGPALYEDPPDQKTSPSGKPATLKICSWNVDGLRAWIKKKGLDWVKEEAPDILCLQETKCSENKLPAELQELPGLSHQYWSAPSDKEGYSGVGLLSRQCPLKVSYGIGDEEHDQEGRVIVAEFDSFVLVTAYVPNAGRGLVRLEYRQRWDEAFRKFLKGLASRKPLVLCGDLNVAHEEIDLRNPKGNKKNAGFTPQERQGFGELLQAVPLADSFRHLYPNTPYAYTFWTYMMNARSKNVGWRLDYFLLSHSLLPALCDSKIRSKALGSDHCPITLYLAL
How it was run: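 Human APE1 was preincubated with compound for 15 min at room temperature, then 50 nM (final) THF-abasic double-stranded DNA substrate bearing 5'-TAMRA and 3'-BHQ-2 was added. Incision-driven fluorescence rise (ex 525/em 598 nm) was read kinetically.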

[9] = qHTS for differential inhibitors of proliferation of Plasmodium falciparum line GB4 (AID 1816); settings: Potency: Plasmodium falciparum GB4 proliferation inhibition;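 further: parasite growth measured after 72 h incubation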; further: potency means the concentration at half of the fitted maximal effect
[10] = qHTS for differential inhibitors of proliferation of Plasmodium falciparum line 3D7 (AID 1876); further: potency means the concentration at half of the fitted maximal effect
[11] = measured here: cell count channel max response
[12] = measured here: lipid channel max response

With `CNC(=O)c1cc2c(cn1)[nH]c1ccccc12` the outcome [1] was “inactive”, the outcome [2] was “inactive” and the outcome [3] was “inactive”. The Potency [4] was “inactive”, the Potency [5] was “inactive” and the Potency [6] was 12.6 µM (active).

For `CNCCNS(=O)(=O)c1cccc2cnccc12`, the outcome [1] was “inactive”, the outcome [2] was “inactive” and the activity change, negative = inhibition ([7]; at 57.5 µM (top of the series)) was 0.292% (inactive). For the same compound, the max response [7, 11] was 5.66%, the max response [7, 12] was 5.52% and the Potency [8] was “inactive”. The Potency [4] was “inactive”, the Potency [5] was “inactive” and the Potency [6] was “inactive”. The Potency [9] was “inactive” and the Potency [10] was “inactive”.

For `CC(C)NC[C@H](O)COc1ccc(CC(N)=O)cc1`, the outcome [1] was “inactive”, the outcome [2] was “inactive” and the activity change, negative = inhibition ([7]; at 25.7 µM (top of the series)) was -3.22% (inactive) and -3.29% (inactive). The activity change, negative = inhibition ([7]; at 57.5 µM (top of the series)) was 0.49% (inactive) and -5.77% (inactive), the max response [7, 11] was -3.12% [middle of 4 runs] and the max response [7, 12] was -2.86% [middle of 4 runs]. The Potency [8] was “inactive”, the Potency [4] was “inactive” and the Potency [6] was “inactive”. For the same compound, the Potency [9] was “inactive” and the Potency [10] was “inactive”.

In the case of `CC[C@@H]1Cc2cc(O)ccc2C2=C1c1ccc(O)cc1C[C@H]2CC`, the outcome [1] is reported as “inactive”, the activity change, negative = inhibition ([7]; at 57.5 µM (top of the series)) is reported as -3.04% (inactive) and the max response [7, 11] is reported as -26.2%. For the same compound, the max response [7, 12] was -25.3%, the Potency [8] was “inactive” and the Potency [5] was “inactive”. For the same compound, the Potency [6] was 5.62 µM (active), the Potency [9] was 4.47 µM (active) and the Potency [10] was 11.2 µM (active).

For `CC(C)(CO)Cc1cc(C(C)(C)C)c(O)c(C(C)(C)C)c1`, the outcome [1] was “inactive”, the outcome [2] was “inactive” and the activity change, negative = inhibition ([7]; at 57.5 µM (top of the series)) was -0.753% (inactive). For the same compound, the max response [7, 11] was -30.7%, the max response [7, 12] was -34% and the Potency [8] was “inactive”. The Potency [4] was “inactive” and the Potency [10] was 3.98 µM (active).

With `CCCn1c(=O)c2[nH]c(C3CCCC3)nc2n(CCC)c1=O` the outcome [1] was “inactive”, the outcome [2] was “inactive” and the activity change, negative = inhibition ([7]; at 57.5 µM (top of the series)) was 7.3% (inactive). For the same compound, the max response [7, 11] was 9.56%, the max response [7, 12] was 17.6% and the Potency [8] was “inactive”. The Potency [4] was “inactive” and the Potency [5] was “inactive”.

With `N[C@H](C(=O)O)c1cc(O)cc(O)c1` the outcome [1] was “inactive”, the outcome [2] was “inactive” and the activity change, negative = inhibition ([7]; at 57.5 µM (top of the series)) was 10.3% (inactive) and 1.43% (inactive) and 0.261% (inactive). For the same compound, the max response [7, 11] was 7.08% and 3.62% and -19%, the max response [7, 12] was 19.7% and 15.4% and -15.9% and the Potency [8] was “inactive”. The Potency [4] was “inactive”, the Potency [5] was “inactive” and the Potency [6] was “inactive”. For the same compound, the Potency [9] was “inactive” and the Potency [10] was “inactive”.

For `CC(N)(Cc1ccc(O)c(O)c1)C(=O)O` (stereo unspecified), the outcome [3] was “inactive”, the Potency [4] was “inactive” and the Potency [5] was “inactive”. The Potency [6] was “inactive” and the Potency [10] was “inactive”.

In the case of `CCC1(O)CC2CN(CCc3c([nH]c4ccccc34)[C@@](C(=O)OC)(c3cc4c(cc3OC)N(C=O)C3[C@]45CCN4CC=C[C@@](CC)([C@@H](OC(C)=O)[C@]3(O)C(=O)OC)[C@H]45)C2)C1` (stereo partly specified), the activity change, negative = inhibition ([7]; at 57.5 µM (top of the series)) is reported as 2.35% (inactive), the max response [7, 11] is reported as -1.21% and the max response [7, 12] is reported as 2.17%. The Potency [8] was “inactive”, the Potency [6] was 0.794 µM (active) and the Potency [10] was 0.0631 µM (active).

With `OC[C@H]1O[C@@H](n2cnc3cncnc32)[C@H](O)[C@@H]1O` the activity change, negative = inhibition ([7]; at 57.5 µM (top of the series)) was -4.73% (inactive), the max response [7, 11] was 0.328% and the max response [7, 12] was -1.94%. For the same compound, the Potency [8] was “inactive”, the Potency [5] was “inactive” and the Potency [6] was “inactive”. For the same compound, the Potency [10] was 5.01 µM (active).

With `NC(=O)CNCCC(c1ccccc1)c1ccccc1` the outcome [1] was “inactive”, the outcome [2] was “inactive” and the activity change, negative = inhibition ([7]; at 57.5 µM (top of the series)) was 0.71% (inactive). The max response [7, 11] was -14.5%, the max response [7, 12] was -14.2% and the Potency [8] was “inactive”. For the same compound, the Potency [5] was “inactive” and the Potency [6] was 4.47 µM (active).

In the case of `CC#CCOC(=O)c1c(C)nc2sc3c(c2c1N)CCC(O)C3` (stereo unspecified), the activity change, negative = inhibition ([7]; at 57.5 µM (top of the series)) is reported as -1.83% (inactive), the max response [7, 11] is reported as 5.64% and the max response [7, 12] is reported as 4.05%. For the same compound, the Potency [8] was “inactive”, the Potency [5] was “inactive” and the Potency [10] was 11.2 µM (active).

From PubChem BioAssay (NCATS)
